PubChem BioAssay (Tox21)
Results filed as inconclusive are left out. Active and inactive are the calls of the source. Unless noted, calls follow the shape of the dose curve; as a rule, active = well fitted curve in the direction sought with a large enough effect in the repeat runs; inconclusive = weak or mixed curves; inactive = no such curve, though single readings can be large; an effect the other way counts as inactive or inconclusive.

Legend:
[1] = qHTS assay to identify small molecule agonists of the hypoxia (HIF-1) signaling pathway - cell viability counter screen (AID 1224844; calls by dose curve; also: nearly all actives have a fitted effect of over 50% in size)
In short: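 Tox21 10K compounds were added to HRE-bla ME-180 cells (0.5% dialyzed FBS) and incubated 17 hrs at 37C; ATP-based CellTiter-Glo luminescence then reported cell viability in the same wells.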

[2] = qHTS assay to identify small molecule agonists of H2AX (AID 1224845; active = well fitted activation curve with a large enough effect in the signal ratio in the repeat runs, not every such curve was filed as active; the % refers to the signal ratio)
In short: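 Wild-type CHO-K1 cells plated overnight, then exposed 3 hr at 37C to compounds at 15 concentrations (0.76% DMSO). Lysed, then HTRF anti-pH2AX(S139)-cryptate/anti-H2AX-d2 detection after 24 hr at room temperature; emissions 665 and 620 nm.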

[3] = qHTS assay to identify small molecule agonists of the hypoxia (HIF-1) signaling pathway (AID 1224846; active = well fitted activation curve with a large enough effect in the signal ratio in the repeat runs, not every such curve was filed as active; the % refers to the signal ratio)
In short: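 Steps: seed ME-180 HRE-bla cells (2,000/well, 0.5% dialyzed FBS); incubate 5 hrs at 37C; pin-transfer compounds or DMSO; incubate 17 hrs; add LiveBLAzer B/G substrate CCF4-AM; measure reporter activation by FRET.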

[4] = qHTS assay to identify small molecule agonists of H2AX - cell viability counter screen (AID 1224847; calls by dose curve; also: top concentration of the series differs between compounds; nearly all actives have a fitted effect of over 30% in size)
In short: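 Counter-screen for viability: CellTiter-Glo ATP luminescence read after 3 h compound treatment (15-point titration, 0.76% DMSO final) of CHO-K1 cells at 37C, with 30 min room-temperature reagent incubation.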

[5] = qHTS RealTime-Glo MT Cell Viability Assay in HepG2 cells - 24 hour (AID 1224867); also: nearly all actives have a fitted effect of over 50% in size
In short: (§1)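 HepG2 cells (600/well) were dispensed with RealTime-Glo reagents, incubated 5 h at 37 °C, then treated with compounds in DMSO for up to 40 h. Nonlytic NanoLuc luminescence reflecting viable cells was read at each stated time point.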

[6] = qHTS RealTime-Glo MT Cell Viability Assay in HEK293 cells - 32 hour (AID 1224868); also: top concentration of the series differs between compounds; nearly all actives have a fitted effect of over 50% in size
In short: (§2)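 HEK293 cells seeded with NanoLuc/prosubstrate reagent, rested 5 h at 37 C, then dosed and kept at 37 C up to 40 h. Nonlytic real-time luminescence from viable cells read at 0, 8, 16, 24, 32 and 40 h.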

[7] = A CellTox Green Cytotoxicity Assay to monitor cytotoxicity in HEK293 cells - 0 hour (AID 1224869); also: nearly all actives have a fitted effect of over 50% in size
In short: (§3)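 Cytotoxicity was tracked continuously in HEK293 cells by a DNA-binding dye excluded from viable cells. Compounds were transferred in DMSO 5 h after seeding; fluorescence was recorded at intervals up to 40 h.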

[8] = qHTS RealTime-Glo MT Cell Viability Assay in HepG2 cells - 40 hour (AID 1224870); also: nearly all actives have a fitted effect of over 50% in size
In short: (§4)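 HepG2 cells mixed with RealTime-Glo MT reagents (NanoLuc plus cell-permeant prosubstrate) were seeded at 600 cells/well, incubated 5 h at 37 C/5% CO2, then pinned with compounds in DMSO; nonlytic luminescence tracked viability during 40 h treatment.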

[9] = A CellTox Green Cytotoxicity Assay to monitor cytotoxicity in HEK293 cells - 40 hour (AID 1224871); also: nearly all actives have a fitted effect of over 45% in size
In short: as §3

[10] = qHTS RealTime-Glo MT Cell Viability Assay in HEK293 cells - 16 hour (AID 1224872)
In short: as §2

[11] = qHTS RealTime-Glo MT Cell Viability Assay in HepG2 cells - 8 hour (AID 1224873); also: nearly all actives have a fitted effect of over 55% in size
In short: as §4

[12] = qHTS RealTime-Glo MT Cell Viability Assay in HEK293 cells - 40 hour (AID 1224874); conditions: RealTime-Glo luminescence; max response: hits give low values; also: nearly all actives have a fitted effect of over 50% in size
In short: (§5)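 Nonlytic bioluminescent viability monitoring. HEK293 at 600 cells/well with reagent; 5 h settle; compound transfer by pintool; plates held at 37 C and read at set time points.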

[13] = A CellTox Green Cytotoxicity Assay to monitor cytotoxicity in HEK293 cells - 24 hour (AID 1224875); also: nearly all actives have a fitted effect of over 45% in size
In short: as §3

[14] = A CellTox Green Cytotoxicity Assay to monitor cytotoxicity in HepG2 cells - 16 hour (AID 1224876); also: nearly all actives have a fitted effect of over 45% in size
In short: (§6)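 Real-time, homogeneous cytotoxicity readout: dead-cell DNA staining by CellTox Green in HepG2 monolayers, fluorescence measured at timed intervals up to 40 h of continuous compound exposure.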

[15] = qHTS RealTime-Glo MT Cell Viability Assay in HepG2 cells - 32 hour (AID 1224877); also: nearly all actives have a fitted effect of over 55% in size
In short: as §1

[16] = A CellTox Green Cytotoxicity Assay to monitor cytotoxicity in HepG2 cells - 24 hour (AID 1224878); also: nearly all actives have a fitted effect of over 45% in size
In short: as §6

[17] = A CellTox Green Cytotoxicity Assay to monitor cytotoxicity in HepG2 cells - 40 hour (AID 1224879); also: nearly all actives have a fitted effect of over 40% in size
In short: as §6

[18] = qHTS RealTime-Glo MT Cell Viability Assay in HEK293 cells - 0 hour (AID 1224880)
In short: as §5

[19] = qHTS assay to identify small molecule antagonists of the estrogen related receptor (ERR) signaling pathway from Tox21 library (AID 1224848); also: nearly all actives have a fitted effect of over 50% in size
In short: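 Screening used an ERR reporter line supplied by NTP, exposed for 18 h at 37 C to library compounds delivered in DMSO. Signal was luciferase luminescence developed with ONE-Glo at room temperature for 30 min.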

[20] = qHTS assay to identify small molecule agonists of the estrogen related receptor (ERR) signaling pathway from Tox21 library (AID 1224849; calls by dose curve; also: nearly all actives have a fitted effect of over 15% in size); conditions: ERR reporter cell line, ONE-Glo luciferase, 18 h; at 92.4 µM (top of the series) unless noted
In short: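 Agonist signal is luciferase luminescence from an ERR reporter cell line treated 18 h at 37 C with DMSO-dissolved compounds, read 30 min after ONE-Glo addition at room temperature.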
% is scaled to controls: 0 for no effect and ±100 for the full control effect.

Cc1ccc2ccc(Cl)cc2n1
inactive: outcome [1] | outcome [2] | outcome [3] | Potency [4] | outcome [5] | Potency [6] | outcome [7] | outcome [8] | Potency [9] | Potency [10] | outcome [11] | max response [12] 6.03% | outcome [13] | outcome [14] | outcome [15] | outcome [16] | Potency [17]

O=C(O)Cc1cn(-c2ccccc2)nc1-c1ccc(Cl)cc1
inactive: outcome [1] | outcome [2] | outcome [3] | Potency [4] | outcome [5] | Potency [6] | outcome [7] | outcome [8] | Potency [9] | outcome [11] | max response [12] -3.35% | outcome [13] | outcome [14] | outcome [15] | outcome [16] | Potency [17] | Potency [18]

C=CCCCCCCCCCCCC
inactive: outcome [1] | outcome [2] | outcome [3] | Potency [4] | outcome [5] | Potency [6] | outcome [7] | outcome [8] | Potency [9] | Potency [10] | outcome [11] | max response [12] -0.0097% | outcome [13] | outcome [14] | outcome [15] | outcome [16] | Potency [17] | Potency [18]

Oc1ccccc1-c1nnco1
inactive: outcome [1] | outcome [2] | outcome [3] | Potency [4] | outcome [5] | Potency [6] | outcome [7] | outcome [8] | Potency [9] | Potency [10] | outcome [11] | max response [12] 2.75% | outcome [13] | outcome [14] | outcome [15] | outcome [16] | Potency [17] | Potency [18]

O=C(O)C(=O)Cc1ccccc1
inactive: outcome [1] | outcome [2] | outcome [3] | Potency [4] | outcome [5] | Potency [6] | outcome [7] | outcome [8] | Potency [9] | Potency [10] | outcome [11] | max response [12] 14.4% | outcome [13] | outcome [14] | outcome [15] | outcome [16] | Potency [17]

O=C1CCCC(=O)O1
inactive: outcome [1] | outcome [2] | outcome [3] | Potency [4] | outcome [5] | Potency [6] | outcome [7] | outcome [8] | Potency [9] | Potency [10] | outcome [11] | max response [12] 15.9% | outcome [13] | outcome [14] | outcome [15] | outcome [16] | Potency [17] | Potency [18]

CCOC(=O)[C@H](CCc1ccccc1)N[C@@H](C)C(=O)N1C(=O)N(C)C[C@H]1C(=O)O
inactive: outcome [1] | outcome [2] | outcome [3] | Potency [4] | outcome [5] | Potency [6] | outcome [7] | outcome [8] | Potency [9] | Potency [10] | outcome [11] | max response [12] 1.75% | outcome [13] | outcome [14] | outcome [15] | outcome [16] | Potency [17] | Potency [18]

Nc1ncnc(Nc2ccccc2)n1
inactive: outcome [1] | outcome [2] | outcome [3] | Potency [4] | outcome [5] | Potency [6] | outcome [7] | outcome [8] | Potency [9] | Potency [10] | outcome [11] | max response [12] 3.02% | outcome [13] | outcome [14] | outcome [15] | outcome [16] | Potency [17] | Potency [18]

Cc1nc2n(c(=O)c1CCN1CCC(c3noc4cc(F)ccc34)CC1)CCC[C@H]2O
inactive: activity change, negative = cytotoxicity [1] 1.15% [at 15.8 µM] | activation (H2AX phosphorylation) [2] -1.87% [at 31.6 µM] | activation [3] -0.458% [at 15.8 µM] | activity change, negative = cytotoxicity [4] -0.277% [at 31.6 µM] | activity, negative = inhibition [19] 3.9% [at 19 µM] | activity change, positive = activation [20] 2.19% [at 19 µM] | activity change, negative = cytotoxicity [5] 1.28% [at 15.8 µM] | cytotoxicity [7] 0.136% [at 15.8 µM] | activity change, negative = cytotoxic [8] 0.984% [at 15.8 µM] | cytotoxicity increase [9] 6.76% [at 15.8 µM] | viability change, negative = cytotoxic [11] -0.0945% [at 15.8 µM] | activity change [13] -3.48% [at 15.8 µM] | cytotoxicity increase [14] -0.968% [at 15.8 µM] | activity change, negative = cytotoxic [15] 0.664% [at 15.8 µM] | cytotoxicity [16] 0.861% [at 15.8 µM] | cytotoxicity increase [17] 0.318% [at 15.8 µM] | activity change, negative = cytotoxicity [18] 7.51% [at 15.8 µM]

CCC(CC)CO
inactive: outcome [1] | outcome [2] | outcome [3] | Potency [4] | outcome [5] | Potency [6] | outcome [7] | outcome [8] | Potency [9] | outcome [11] | max response [12] 3.01% | outcome [13] | outcome [14] | outcome [15] | outcome [16] | Potency [17] | Potency [18]

O=C(O)c1ccc(Cl)cc1Cl
inactive: outcome [1] | outcome [2] | outcome [3] | Potency [4] | outcome [5] | Potency [6] | outcome [7] | outcome [8] | Potency [9] | outcome [11] | max response [12] 7.46% | outcome [13] | outcome [14] | outcome [15] | outcome [16] | Potency [17]

O=C(OCC(COC(=O)c1cccnc1)(COC(=O)c1cccnc1)COC(=O)c1cccnc1)c1cccnc1
inactive: outcome [1] | outcome [2] | outcome [3] | Potency [4] | outcome [5] | Potency [6] | outcome [7] | outcome [8] | Potency [9] | Potency [10] | outcome [11] | max response [12] 10.7% | outcome [13] | outcome [14] | outcome [15] | outcome [16] | Potency [17] | Potency [18]

Cc1ccc(C=O)cc1C
inactive: outcome [1] | outcome [2] | outcome [3] | Potency [4] | outcome [5] | Potency [6] | outcome [7] | outcome [8] | Potency [9] | Potency [10] | outcome [11] | max response [12] 2.17% | outcome [13] | outcome [14] | outcome [15] | outcome [16] | Potency [17] | Potency [18]
